Compounds with a hit are over-represented: about 5% of the library has one in this group of screens.
PREPL inhibitor – human PREPL enzyme inhibition; recombinant PREPL, fluorescence polarization activity-based probe; AID 2751; Q4J6C6; 0.68% of 320,000 active; inhibition, % at 5.96 µM; in the data active = inhibition above about 43%;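 also: 0% = enzyme with DMSO and 100% = wells lacking enzyme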
Target sequence (Q4J6C6 whole entry, looked up): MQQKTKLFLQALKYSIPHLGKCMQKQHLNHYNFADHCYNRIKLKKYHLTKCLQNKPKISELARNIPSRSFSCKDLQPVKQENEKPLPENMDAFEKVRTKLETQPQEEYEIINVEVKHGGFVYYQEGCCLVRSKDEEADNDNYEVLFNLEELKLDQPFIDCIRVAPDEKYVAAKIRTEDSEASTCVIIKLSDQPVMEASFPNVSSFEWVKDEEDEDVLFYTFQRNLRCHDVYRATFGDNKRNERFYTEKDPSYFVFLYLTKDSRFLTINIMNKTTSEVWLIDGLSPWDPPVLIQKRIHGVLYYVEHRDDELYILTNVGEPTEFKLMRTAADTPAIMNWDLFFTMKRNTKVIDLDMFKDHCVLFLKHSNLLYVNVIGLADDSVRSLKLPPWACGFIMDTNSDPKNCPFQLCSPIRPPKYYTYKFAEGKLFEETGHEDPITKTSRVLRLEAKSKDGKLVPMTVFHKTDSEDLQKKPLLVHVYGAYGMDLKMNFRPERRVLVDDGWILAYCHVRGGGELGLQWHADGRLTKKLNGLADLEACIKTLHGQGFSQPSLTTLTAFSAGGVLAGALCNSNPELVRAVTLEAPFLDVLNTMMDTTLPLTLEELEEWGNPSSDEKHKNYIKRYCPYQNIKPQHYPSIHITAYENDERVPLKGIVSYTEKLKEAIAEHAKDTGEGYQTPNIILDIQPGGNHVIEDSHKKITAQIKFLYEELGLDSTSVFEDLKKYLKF
ALR inh – blocks human ALR sulfhydryl oxidase activity; inhibition, % (concentration not given with the values); AID 485317; P55789; 3.8% of 290,000 active; purified ALR, DTT oxidation, H2O2 HRP-luminol luminescence;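 active = mean replicate inhibition above about 79%, with every replicate also reaching it, limit read from the data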
CHT block – human CHT choline transport inhibition. Q9GZV3. CHT-expressing cells, membrane potential dye, choline response; hits give low values. B-score at 10 µM. 0.86% of 310,000 active;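 active = B-score over 3 SD under the library average, and starting fluorescence ratio not unusually high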;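 also: choline stimulus applied at its EC90 after an EC20 pre-addition; B-score computed on integrated fluorescence ratio after choline addition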
AI-2 QS mod – modulates the Vibrio harveyi AI-2 quorum sensing system; 0.4% of 300,000 active; AID 2094; Vibrio harveyi JMH597 AI-2 luminescence/OD600 ratio, 9 h; hits give low values; strain lacks LuxN and CqsS sensors; 0 = neutral-control median; activity change, % at 7.5 µM; in the data active = activity change below about -75%, passing the limit was not always enough;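 also: luminescence divided by OD600 gain over 9 h not by final OD600 alone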
CHT PAM – allosterically activates the human high affinity choline transporter. Q9GZV3. 0.49% of 310,000 active. B-score at 10 µM. CHT-expressing cells, membrane potential dye, choline EC20; hits give high values; LV-AA mutant CHT in HEK293 cells;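 active = initial fluorescence not abnormally high and integrated response B-score, plate-corrected, over 3 SD above library mean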
Active calls of the source: *; i = inactive; x = not tested or not shown.

SMILES	PREPL inhibitor	ALR inh	CHT block	AI-2 QS mod	CHT PAM
COc1ccc(CNC(=O)COC(=O)Cc2ccc(Br)cc2)cc1	0	2	x	x	x
CCN1CCN(c2nc3c(C)cccn3c(=O)c2/C=C(\C#N)S(=O)(=O)c2ccccc2)CC1	7	-16	i	35	i
COc1cc(C)c(S(=O)(=O)Nc2ccccc2F)cc1C	-1	2	i	-1	i
OC1=C(O)c2nc3cc(C(F)(F)F)ccc3nc21	-2	98*	i	0	i
S=C(NCCc1ccccn1)Nc1ccccc1Cl	6	94*	i	17	i
COc1cccc(CNc2ccc3[nH]c(=O)[nH]c3c2)c1OCc1ccccc1	x	99*	i	-2	i
O=C(Nc1ccc(O)cc1)c1ccc(NC(=O)C2CCCO2)cc1 (centres undefined)	x	99*	i	7	i
CC(CCc1ccccc1)NC(=O)CN1CCSc2ccccc21 (centres undefined)	9	99*	i	46	i
Cc1cc2c(Nc3ccc(O)cc3)ncnc2s1	x	94*	i	-2	i
C=CC[C@H](CC(=O)N(CCO)Cc1ccccc1)C(=O)N[C@@H](COC(=O)[C@@H](CC=C)Cc1ccc(F)cc1)Cc1c[nH]c2ccccc12	6	-3	x	x	x
Cc1cc(C)nc(N(C#N)Cc2cccc(Cl)c2)n1	-17	x	i	26	i
COc1cc(/C=C/C2=NC(=O)C(C)(C)O2)ccc1O	2	99*	i	8	i
Cc1ccccc1C(=O)Nc1ccc(S(=O)(=O)Nc2onc(C)c2C)cc1	-6	9	i	28	i
COC(=O)CCC(=O)Nc1ccc(S(=O)(=O)Nc2nc(C)cc(C)n2)cc1	-5	-11	i	5	i
CCOC(=O)N1CCN(c2ccc(O)cc2)CC1	3	99*	i	-12	i
COc1cc(-c2nnc3sc(-c4ccco4)nn23)cc(OC)c1OC	3	98*	i	15	i
O=C(C1CCN(c2ccc(N3CCOCC3)nn2)CC1)N1CCN(c2ccc(F)cc2)CC1	65*	55	i	38	i
O=S(=O)(Nc1cccc(-c2ccc3nncn3n2)c1)c1cc(F)ccc1F	2	-1	i	3	i
COc1cc(/C=N/NC(=O)c2ccc(O)cc2)ccc1Oc1ccc([N+](=O)[O-])cn1	-71	92*	i	6	i
COc1ccc(C(C2C(=O)CC(C)(C)CC2=O)C2C(=O)CC(C)(C)CC2=O)cc1CO	x	96*	i	12	i
CN1CCN(C(c2ccc(Cl)cc2)c2cc(Cl)c3cccnc3c2O)CC1 (centres undefined)	9	-2	i	-122*	i
c1ccc2c(Nc3ccc4c(c3)OCCO4)c3c(nc2c1)CCCC3	37	90*	i	9	i
Cc1ccc2nc(Cl)c(/C=C/C(=O)c3ccco3)cc2c1	0	97*	i	15	i
COc1ccc(C(=O)c2ccc(OC)c(N)c2)cc1N	24	x	i	14	12*
Cc1ccc(NC(=O)COC(=O)c2ccc(NC(=O)CC#N)cc2)cc1S(=O)(=O)N1CCOCC1	0	99*	x	x	x
SMILES	PREPL inhibitor	ALR inh	CHT block	AI-2 QS mod	CHT PAM
CCN(CC)CCNC(=O)Cc1nn(CC)c(=O)c2ccccc12	-4	-2	i	10	i
CCN(C=NC1=NN(c2cccc(C(F)(F)F)c2)CC1)CC	15	94*	i	40	i
Cc1cc(N)n2ncc(-c3ccc(Cl)cc3)c2n1	21	x	i	-15	i
COc1cccc(NC(=O)NCCc2ccc(Cl)cc2)c1	7	-4	i	4	i
N#Cc1ccccc1NC(=O)CSC1=Nc2ccccc2C2CC=NN12 (centres undefined)	-4	-9	i	0	i
O=C(CCc1ccccc1)N1CCN(c2ccc(F)cc2)CC1	-10	86*	i	18	i
COc1cccc(NC(=O)CSc2nc3c(sc4ccccc43)c(=O)n2CCN(C)C)c1	-23	100*	i	-1	i
Nc1ncn([C@@H]2O[C@H](CO)[C@@H](O)[C@H]2O)c(=O)n1	3	1	i	-87*	i
CC(=O)CC(C)(C)NC(C)=S	1	-9	i	-15	i
Cc1cc(NC(=O)COc2ccc(C(C)(C)C)cc2)no1	x	x	x	10	x

High-throughput results from PubChem.
